Activity calls are given as the source filed them. Rule for the calls: active = hit-call score of the fitted dose curve at least 0.9, where 1 is the maximum; inactive = score below 0.9.
Each compound was assayed on Glutamate-cysteine ligase catalytic (GCLC), GCLC (gene 2729) (assay: LTEA_HepaRG_GCLC: Life Technologies and Expression Analysis (LTEA) Assay for Glutamate-cysteine ligase catalytic (GCLC) using HepaRG (AID 2283498)). Settings: mRNA level, 48 h; actives raise or lower the signal.
Method: LTEA_HepaRG is a cell based, multiplexed-readout assay that uses HepaRG, a human liver cell line, with measurements taken at 48 hours after chemical dosing on a 96-well plate.LTEA_HepaRG_GCLC is one of 102 assay component(s) measured in the LTEA HepaRG cell culture assay. It is a marker of Oxidative Stress.Data from the assay component LTEA_HepaRG_GCLC was analyzed into 1 endpoint. This assay endpoint, LTEA_HepaRG_GCLC, was analyzed with bidirectional fitting relative to DMSO as the negative control and baseline of activity. Using a type of inducible reporter, measures of mRNA induction for gain or loss-of-signal activity can be used to understand regulation of transcription factor activity. To generalize the intended target to other relatable targets, this assay endpoint is annotated to the ligase intended target family, where the subfamily is C-N ligase.
A total of 1060 chemcials from the ToxCast library were tested in eight-point concentration-response experiments. Cell culture and cytotoxicity assays were conducted at Thermo Fisher Scientific's Custom Services facility (Madison, WI). A single lot of human HepaRG cells (Thermo Fisher Scientific, Frederick, MD) was used for the cell culture experiments. 96-well format collagen type I coated plates of human HepaRG cells were prepared using established methods. Briefly, cryopreserved HepaRG cells were thawed, plated at a density of approximately 100,000 cells/well in HepaRG Thaw, Plate, and General Purpose media (HPRG770, Thermo Fisher Scientific), and incubated for 48 hours. 0.5% DMSO was selected as vehicle control to balance the requisite need of DMSO in HepaRG cultures to maintain differentiation (for example, baseline metabolism, proportions of hepatocytes vs. cholangiocytes), while enabling further hepatic receptor pathway activation (for example, PXR and CAR) in response to chemical exposure. 48 hours after plating, the culture medium was replaced with HepaRG Serum-Free Incudtion Media. Cells were exposed to each test chemical in duplicate and maintained in CO2 incubators for another 48 hours. Chemical plates were thawed to room temperature and 200x concentrations of treatment groups were prepared. 8-point conentration-reponse curves were made with the highest exposure at 100 uM, followed by half-log dilutions, all in 0.5% DMSO. Each test plate contained variouse controls, induction positive controls (1mM phenobarbital), cytotoxicity positive controls ([…] aflatoxin B1), vehicle controls (0.5% DMSO), and total lysis controls (0.5% DMSO). Cell morphology images were taken using an Essen IncuCyte FLR automated microscope, with six 96-well plates imaged in about 24 minutes. Images were captured and exported and JPEG files. Spent culture media was transfered to black-well plates for the LDH assay, and remaining media was sorted at -80 C for later use. Cells were treated with RLT buffer and frozen until shipped for gene expression analysis. Total RNA was isolated from the cell suspension in 75 uL of Buffer RLT (Qiagen, Germantown, MD 20874) by Quintiles/Expression Analysis (Durham, NC) using a custom isolation procedure. Total RNA from each plate well was transferred to a preamplification plate. Fluidigm's 96.96 Dynamic ArrayTM (Fluidigm, Amsterdam, the Netherlands) technology was used for gene expression analyses by quantitative reverse transcription polymerase chain reaction (qRT-PCR, performed by Quintiles/Expression Analysis, Durham, NC)89. Standard TaqManTM Assays (Applied Biosystems/ThermoFisher Scientific, Foster City, CA) were used to assess the expression of 93 genes selected based on their selectivity and sensitivity to important hepatic receptors known to be modulated by environmental chemicals; importance in human hepatocyte functionality; and hepatotoxicity. […]
With `N#Cc1cccnc1` the outcome was “inactive”. In the case of `CCCCCCCCCCCCc1cccc(S(=O)(=O)O)c1`, the outcome was “inactive”. `Clc1cccc(Cl)c1Cl` was tested, and the outcome was “inactive”. For `Oc1c(Cl)cc(Cl)cc1Cl`, the outcome was “inactive”. In the case of `OCCN(CCO)CCO`, the outcome was “inactive”. In the case of `CC(C)(C)c1ccccc1O`, the outcome was “inactive”. For `CC(C)O.CC(C)O.OCCN(CCO)CCO.OCCN(CCO)CCO.[Ti]`, the outcome was “inactive”. With `O=C(N[C@H]1CN2CCC1CC2)c1ccc2c(c1)OCCO2` the outcome was “inactive”. For `O=C(O)C1(c2ccc3c(c2)OC[C@H](Cc2ccc(-c4ccccc4)cc2)[C@H]3O)CCCC1`, the AC50 was 75.6 µM (active). With `Clc1cccc(Cl)c1` the outcome was “inactive”. For `Oc1cc(Cl)c(Cl)cc1Cl`, the outcome was “inactive”. In the case of `Cc1cc(C)cc(C)c1`, the outcome was “inactive”. In the case of `CN(C)C(=S)S`, the outcome was “inactive”. For `COc1ccccc1N`, the outcome was “inactive”.

Source: PubChem BioAssay (EPA / NIEHS)
